Bioassay records from PubChem BioAssay.
A selection: hits, their analogues and other compounds. The true share with any hit is near 7.3%.
FLuc counter = inhibits or activates purified firefly luciferase, miR-21 counter-screen | Potency, µM (series often up to 57.5 µM), for the others: top-dose activity change, negative = inhibition, usual class: inhibitors | 360,000 tested, 6.9% active | P08659 | purified FLuc, Km substrates, luminescence inhibition;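 further: plate controls were vehicle for no effect and reference inhibitor for full effect; nearly all actives have a fitted effect of over 55% in size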
Target sequence (P08659 whole entry, looked up): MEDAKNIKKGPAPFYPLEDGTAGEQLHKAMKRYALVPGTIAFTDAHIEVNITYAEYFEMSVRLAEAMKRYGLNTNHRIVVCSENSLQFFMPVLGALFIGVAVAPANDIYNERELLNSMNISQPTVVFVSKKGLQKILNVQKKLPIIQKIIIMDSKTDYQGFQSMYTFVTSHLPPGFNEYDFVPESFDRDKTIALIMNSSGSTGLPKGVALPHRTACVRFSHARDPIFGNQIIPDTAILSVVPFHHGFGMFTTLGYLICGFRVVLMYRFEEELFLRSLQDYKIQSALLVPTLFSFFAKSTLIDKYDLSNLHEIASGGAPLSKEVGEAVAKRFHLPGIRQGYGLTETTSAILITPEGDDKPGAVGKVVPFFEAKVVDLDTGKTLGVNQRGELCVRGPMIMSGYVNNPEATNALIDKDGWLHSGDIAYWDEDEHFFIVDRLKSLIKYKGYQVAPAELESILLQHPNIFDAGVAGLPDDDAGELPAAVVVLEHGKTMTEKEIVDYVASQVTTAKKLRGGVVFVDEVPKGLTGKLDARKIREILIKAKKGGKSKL
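Biochemical qHTS of compounds, final roughly 60 µM downward over six points, against 10 nM purified firefly luciferase using Km concentrations of substrates (10 uM D-luciferin, 10 uM ATP) in Tris acetate pH 7.5 buffer; luminescence output.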
ELG1 genotox = inducers of genotoxicity in HEK293T ELG1-luciferase cells; HEK293T ELG1-luciferase reporter, luminescence, 16 h; Potency, µM (highest dose often 46 µM), for the others: at the top dose activity change, positive = activation, hits mostly activators; 330,000 tested, 1.3% active; further: % of control where 0% means no effect; nearly all actives have a fitted effect of over 60% in size
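ELG1-luciferase HEK293T cells, 2,000/well; compound pinned in; 16 hr, 37 °C, 5% CO2; ONE-Glo, 30 min RT; luminescence on CCD imager.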
NPC1 prom act = NPC1 promoter activation. Potency, µM (highest dose often 9.22 µM), for inactives: top-dose activation, hits mostly activators. Huh7 NPC1 promoter luciferase reporter, 24 h. 320,000 tested, 2.4% active; further: % of control where 0% means no effect; nearly all actives have a fitted effect of over 60% in size
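Compounds in DMSO were transferred onto Huh7 NPC1-luciferase reporter cells pre-incubated 2 h; after 24 h at 37 °C, Amplite reagent was dispensed and luminescence recorded 10 min later.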
SMN2 splice enh = enhancers of SMN2 splice variant expression; Potency, µM (doses to about 46.1 µM), inactives show top-dose activity change, positive = activation, actives largely listed as activators; HEK293 SMN2-luciferase splicing reporter, luminescence, 30-36 h; 210,000 tested, 2.8% active; further: % of control where 0% means no effect; nearly all actives have a fitted effect of over 55% in size
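HEK293 cells carry an SMN2 minigene-luciferase reporter in which exon 7 inclusion puts luciferase in frame. Cells were seeded at 2000 cells/well, attached for 10-12 hours, then exposed to compounds for 30-36 hours at 37C before ONE-Glo luminescence.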
Rab9 promoter act = Rab9 promoter activation; Huh7 Rab9 promoter-luciferase reporter, luminescence, 24 h; 320,000 tested, 2.8% active; Potency, µM (top dose mostly 9.22 µM), for the others: top-dose activation, negative = inhibition, most hits filed as activators; AID 485297; further: % of control where 0% means no effect; nearly all actives have a fitted effect of over 60% in size
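Huh7 cells stably carrying a Rab9 promoter-luciferase reporter, 1500 cells per well in OP-MEM I with 10% FBS, treated with compound 24 hours at 37C. Luciferase activity read by luminescence after 10 minutes with Amplite reagent.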
p53 reactivator = mutant p53 re-activation in reporter cells. AID 504706. H1299 p53-A138V BP100-luciferase reporter, luminescence, 24 h. 320,000 tested, 0.063% active. Potency, µM (highest dose often 92.2 µM), for inactives: at the top dose activity change, positive = activation, hits mostly activators; further: % of control where 0% means no effect; nearly all actives have a fitted effect of over 45% in size
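p53-null H1299 cells stably carrying temperature-sensitive p53-A138V and a BP100-luciferase reporter were pinned with compounds (4-point, 1:5 series) and held 24 hrs at 37 deg C. Luminescence was read 10 min after detection reagent.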
Numbers without * were called inactive; u = inconclusive; x = no result shown. The call rests on the fitted dose curve; in most records, active means well fitted curve in the direction sought with a large enough effect; inconclusive means small, poorly fitted or top-dose-only effect, or another doubt; inactive means no such curve, though single readings can be large; an effect the other way counts as inactive or inconclusive. Potency means the concentration at half of the fitted maximal effect.

SMILES	FLuc counter	ELG1 genotox	NPC1 prom act	SMN2 splice enh	Rab9 promoter act	p53 reactivator
Cc1cccc(Nc2nc(-c3ccncc3)cs2)c1	17µM*	3%	1%	-4%	u	16%
CC(=O)Oc1ccc(/C=C2/SC(=S)N(Cc3ccccc3)C2=O)cc1	-14%	-3%	1%	x	-1%	4%
Cc1cc(Cl)ccc1NC(=O)c1cc2ccccn2n1	4.8µM*	x	x	x	x	x
CCc1ccc(NC(=O)Nc2cnccn2)cc1	11µM*	u	u	x	3.5µM*	u
CCOc1ccc(Nc2nc(N3CCOCC3)nc(N3CCOCC3)n2)cc1	-1%	0%	2%	x	-1%	u
COc1cccc(-n2c(CCn3nc(C)c([N+](=O)[O-])c3C)n[nH]c2=S)c1	-1%	-2%	18%	13%	0%	-2%
Cc1ccc(NC(=S)NC(=O)c2ccccc2)cc1NC(=S)NC(=O)c1ccccc1	-17%	u	u	x	1.8µM*	10%
COc1cccc(C(=O)N/N=C(/c2ccccc2)c2ccccn2)c1	19µM*	0%	-18%	-53%	-16%	14%
COc1ccc(C(=O)c2c[nH]c(C(=O)NCCCn3ccnc3)c2)cc1	-2%	5%	1%	-5%	5%	1%
Cc1cc(C)c2c(=O)cc(C(=O)Nc3ccc(S(=O)(=O)Nc4onc(C)c4C)cc3)oc2c1	u	x	x	-2%	x	x
CCOc1ccc2nc(N3CCC(C(=O)NCCCN4CCOCC4)CC3)sc2c1	8.5µM*	u	u	x	3.5µM*	16%
Cc1nc2ccc(Br)cn2c1C(=O)N/N=C\c1ccccc1Cl	2%	2%	0%	x	0%	x
Cc1ccccc1C(=O)N1CCC(C(=O)OCc2ccccc2Cl)CC1	-2%	1%	-2%	x	8%	2%
CO[C@@H](CCO)C[C@H]1O[C@H](C(=O)OC(C)C)CC[C@@H]1C	x	x	x	-1%	x	x
CC(=O)c1cccc(NC(=O)C2CCCN(c3nnc(-n4cccc4)s3)C2)c1 (configuration not stated)	-19%	x	x	x	x	x
CCOc1ccc(CCNC(=O)Cc2ccc(NC(=O)C3=C(C)OCCS3)cc2)cc1	4.3µM*	7%	u	x	u	-2%
CCCc1cc(=O)n2c(nc3ccccc32)[nH]1	17µM*	u	16%	u	u	u
CCCCSc1nsc(NC(C)=O)n1	11µM*	u	2.2µM*	18µM*	1.4µM*	u
O=C(NCc1ccccc1)C(=O)Nc1nc(C23CC4CC(CC(C4)C2)C3)cs1	-6%	-4%	-1%	-14%	-5%	-1%
CC(C)Cc1ccc(S(=O)(=O)N2CCN(c3ccccn3)CC2)cc1	2%	-1%	-7%	x	-14%	2%
Fc1ccc(NCc2cn3ccccc3n2)cc1	15µM*	-3%	3.2µM*	u	4µM*	u
Cc1csc(NC(=O)c2cc3ccccc3o2)n1	0.95µM*	u	u	x	1.4µM*	u
O=C(NCc1ccccc1)c1cccc(NC(=O)c2ccco2)c1	-17%	3%	6%	-30%	-5%	-6%
Cc1cccc(NC(=O)CNC(=O)c2ccc3c(c2)OCO3)n1	-13%	2%	-1%	x	-2%	1%
CC(C)CN(C(=O)Cn1nnc(-c2ccc(F)cc2)n1)C1CCS(=O)(=O)C1 (configuration not stated)	6%	5%	-3%	x	2%	5%
CN(CCc1ccc(Cl)c(Cl)c1)CCN1CCCC1	x	x	x	0%	x	x
CCOc1ccccc1NC(=O)CSc1ccc2nnc(CCNS(=O)(=O)c3ccccc3)n2n1	-2%	x	x	x	x	x
O=C(CC1CC2CCC1C2)OCC(=O)c1c[nH]c2ccccc12 (configuration not stated)	15µM*	5%	0%	8%	6%	24%
COc1cc(/C=C(\C#N)c2nc3ccccc3[nH]2)cc(OC)c1O	12µM*	4%	1%	8%	19%	u
CC(=O)Nc1cccc(C(=O)/C=C/c2ccc(C)cc2)c1	4.8µM*	9%	0%	-4%	-6%	u
